Measurements as given in PubChem BioAssay (Tox21).
Where “and” joins values, the source holds several entries; their conditions need not be identical. Equal entries are not always repeated. Records with an inconclusive call do not appear. Some compounds were tested as several samples or in several runs, with calls that do not always agree. Calls of active or inactive are those of the source. Unless noted, calls follow the shape of the full dose curve.

What was measured:
[1] = Nuclear factor erythroid 2-related factor 2/antioxidant responsive element (Nrf2/ARE) small molecule agonists: qHTS cell viability counter screen in human keratinocytes (AID 1919968; active = well fitted curve in the direction sought with a large enough effect in the repeat runs; an effect the other way counts as inactive or inconclusive; also: nearly all actives have a fitted effect of over 55% in size; also: potency is read from the fitted curve at half-maximal effect)
Method in brief: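 Cells of the KeratinoSens line were plated at 1,500 per well and left for 5 h before compound transfer from DMSO stocks. After a 23 h incubation (37 C, 5% CO2), CellTiter-Fluor was added. Signal was taken as fluorescence intensity 1 h later.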

[2] = Nuclear factor erythroid 2-related factor 2/antioxidant responsive element (Nrf2/ARE) small molecule agonists: luciferase reporter gene qHTS assay in human keratinocytes (AID 1919969); also: nearly all actives have a fitted effect of over 35% in size
[3] = biological target: Gonadotropin-releasing hormone receptor (Homo sapiens) (UniProt P30968); experiment: Human gonadotropin-releasing hormone receptor (GnRHR) small molecule agonists, calcium flux assay in GnRHR-HEK293 cells (AID 1920063); also: nearly all actives have a fitted effect of over 35% in size
Chain of Gonadotropin-releasing hormone receptor (Homo sapiens) (P30968 whole entry, looked up): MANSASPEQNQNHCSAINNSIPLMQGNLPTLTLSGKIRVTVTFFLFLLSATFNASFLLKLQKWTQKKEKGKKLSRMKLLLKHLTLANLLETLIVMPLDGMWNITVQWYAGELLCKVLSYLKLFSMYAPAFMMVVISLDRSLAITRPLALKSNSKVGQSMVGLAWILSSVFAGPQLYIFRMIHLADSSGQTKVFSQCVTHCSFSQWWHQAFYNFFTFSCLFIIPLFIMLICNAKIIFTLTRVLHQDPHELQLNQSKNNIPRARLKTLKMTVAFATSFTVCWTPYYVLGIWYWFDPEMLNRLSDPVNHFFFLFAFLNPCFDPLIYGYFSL
Method in brief: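 Compounds dissolved in DMSO are pin-transferred onto dye-loaded GnRHR-HEK293 cells, which were seeded 18 h before at 37 C/5% CO2. Calcium signal is read as fluorescence intensity at 1 s intervals for 3 min.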

[4] = biological target: KiSS-1 receptor (Homo sapiens) (UniProt Q969F8); experiment: Human kisspeptin (KISS1R) small molecule agonists, calcium flux assay in KISS1R-HEK293 cells (AID 1920064; active = well fitted curve in the direction sought with a large enough effect in the repeat runs; an effect the other way counts as inactive or inconclusive)
Chain of KiSS-1 receptor (Homo sapiens) (Q969F8 whole entry, looked up): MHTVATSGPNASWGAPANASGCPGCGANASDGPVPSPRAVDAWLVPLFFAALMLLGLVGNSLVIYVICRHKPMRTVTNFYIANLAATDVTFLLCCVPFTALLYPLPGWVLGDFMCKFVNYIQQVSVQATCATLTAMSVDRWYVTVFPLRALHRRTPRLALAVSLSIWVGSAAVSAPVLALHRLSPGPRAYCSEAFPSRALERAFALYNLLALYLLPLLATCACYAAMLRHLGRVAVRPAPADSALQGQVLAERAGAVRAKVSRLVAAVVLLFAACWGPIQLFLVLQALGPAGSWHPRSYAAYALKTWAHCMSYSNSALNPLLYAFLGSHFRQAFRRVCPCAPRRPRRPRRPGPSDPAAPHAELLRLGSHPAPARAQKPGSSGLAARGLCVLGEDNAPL
Method in brief: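 Cell line: HEK293, stable human KISS1R. Dye loading 1 h at 37 C after 18 h culture. Read: kinetic fluorescence, 480/540 nm, 3 min at 1 s intervals.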

[5] = G protein-coupled receptor (GPCR) small molecule agonists, calcium flux assay: HEK293 wild type cell line counter screen (AID 1920065)
Method in brief: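 Tox21 10K compounds, 15 concentrations each in triplicate, pin-transferred in DMSO onto dye-loaded cells; kinetic read at 480/540 nm for 3 min, 1 s intervals.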

[6] = p53 small molecule agonists, cell-based qHTS assay with human liver microsomes (AID 1963577);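 also: p53 response element beta-lactamase reporter cells with liver microsomes plus NADPH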
Method in brief: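 p53RE-bla cells; 5 h settle, 37 C/5% CO2; cpd + HLM 0.5 mg/mL + NADPH 0.5 mg/mL (final); 16 h 37 C; LiveBLAzer 2 h RT dark; fluorescence readout.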

[7] = p53 small molecule agonists, cell-based qHTS assay with rat liver microsomes (AID 1963578)
Method in brief: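 Rat liver microsome activation: microsomes 0.5 mg/mL, NADPH 0.5 mg/mL final; p53RE-bla cells, 16 h 37 C; LiveBLAzer readout, 2 h RT dark.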

[8] = p53 small molecule agonists, cell-based qHTS assay with human liver microsomes: qHTS cell viability counter screen (AID 1963579); also: nearly all actives have a fitted effect of over 45% in size; also: potency is read from the fitted curve at half-maximal effect
Method in brief: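 Luminescent CellTiter-Glo read-out, 30 min at room temperature, gauged cytotoxicity in p53RE-bla cells exposed 16 h at 37 C to DMSO-dissolved compounds with metabolic activation by human liver microsomes and NADPH, each 0.5 mg/mL final.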

[9] = p53 small molecule agonists, cell-based qHTS assay with rat liver microsomes: qHTS cell viability counter screen (AID 1963580); also: nearly all actives have a fitted effect of over 45% in size; also: potency is read from the fitted curve at half-maximal effect
Method in brief: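 Cytotoxicity counter screen: intracellular ATP measured by CellTiter-Glo luminescence in the same wells as the beta-lactamase reporter read, on HCT-116 p53RE-bla cells exposed 16 h at 37 C to compounds with rat liver microsomes and NADPH, each 0.5 mg/mL final.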

[10] = p53 small molecule agonists, cell-based qHTS assay: qHTS cell viability counter screen (AID 1963581); also: nearly all actives have a fitted effect of over 45% in size
Method in brief: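 ATP content measured by luminescence in HCT-116 p53RE-bla cells treated 16 h at 37 C, same wells as the reporter screen.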

[11] = p53 small molecule agonists, cell-based qHTS assay (AID 1963582; active = well fitted activation curve with a large enough effect in the signal ratio in the repeat runs, not every such curve was filed as active; the % refers to the signal ratio; also: potency is read from the fitted curve at half-maximal effect)
Method in brief: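 16 h compound exposure (37 C) of p53 response element–bla cells, preceded by 5 h recovery at 37 C/5% CO2; read-out via LiveBLAzer B/G FRET substrate, 2 h RT, fluorescence intensity.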

[12] = biological target: 5-hydroxytryptamine receptor 2A (Homo sapiens) (UniProt P28223); experiment: 5-hydroxytryptamine receptor 2A (HTR2A) small molecule agonists, cell-based qHTS assay (AID 1963587); also: nearly all actives have a fitted effect of over 30% in size
Chain of 5-hydroxytryptamine receptor 2A (Homo sapiens) (P28223 whole entry, looked up): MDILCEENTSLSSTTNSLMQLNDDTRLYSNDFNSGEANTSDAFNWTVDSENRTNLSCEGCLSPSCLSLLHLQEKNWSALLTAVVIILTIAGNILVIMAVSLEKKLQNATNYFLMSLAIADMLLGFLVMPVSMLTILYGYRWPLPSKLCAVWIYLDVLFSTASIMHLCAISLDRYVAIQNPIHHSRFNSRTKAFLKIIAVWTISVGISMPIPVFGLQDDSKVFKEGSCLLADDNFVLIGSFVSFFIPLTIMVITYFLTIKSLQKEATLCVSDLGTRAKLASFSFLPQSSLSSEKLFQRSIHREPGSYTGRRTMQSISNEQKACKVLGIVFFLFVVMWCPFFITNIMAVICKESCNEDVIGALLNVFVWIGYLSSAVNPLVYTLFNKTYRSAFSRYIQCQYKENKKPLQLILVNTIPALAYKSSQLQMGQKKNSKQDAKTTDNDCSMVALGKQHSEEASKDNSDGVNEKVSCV
Method in brief: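 CHO cells stably expressing human HTR2A, plated 18 h, loaded with calcium dye 1 h at 37 C. Agonist mode: compounds added and intracellular calcium fluorescence recorded kinetically for 2 min at 1 sec intervals.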

[13] = biological target: Muscarinic acetylcholine receptor M1 (Homo sapiens) (UniProt P11229); experiment: Cholinergic receptor muscarinic 1 (CHRM1) small molecule antagonists, cell-based qHTS assay (AID 1963588); also: nearly all actives have a fitted effect of over 40% in size
Chain of Muscarinic acetylcholine receptor M1 (Homo sapiens) (P11229 whole entry, looked up): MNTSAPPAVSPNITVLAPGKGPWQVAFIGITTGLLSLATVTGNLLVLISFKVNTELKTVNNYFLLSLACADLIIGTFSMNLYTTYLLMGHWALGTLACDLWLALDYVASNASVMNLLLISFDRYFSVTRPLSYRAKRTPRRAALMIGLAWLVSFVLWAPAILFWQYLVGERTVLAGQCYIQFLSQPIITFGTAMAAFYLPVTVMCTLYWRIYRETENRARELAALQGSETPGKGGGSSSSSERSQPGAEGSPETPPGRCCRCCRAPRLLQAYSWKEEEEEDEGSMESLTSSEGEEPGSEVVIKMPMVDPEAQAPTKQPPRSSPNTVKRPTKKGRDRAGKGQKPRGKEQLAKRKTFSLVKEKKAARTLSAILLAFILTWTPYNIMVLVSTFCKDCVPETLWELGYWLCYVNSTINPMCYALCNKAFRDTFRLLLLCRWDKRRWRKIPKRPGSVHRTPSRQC
Method in brief: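 Compounds were tested at 15 concentrations in three independent runs. Dye-loaded CHRM1-CHO cells were exposed 5 min at room temperature before stimulation by acetylcholine added at 50nM. Intracellular calcium was read kinetically on FDSS for 3 min.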

[14] = biological target: Muscarinic acetylcholine receptor M1 (Homo sapiens) (UniProt P11229); experiment: Cholinergic receptor muscarinic 1 (CHRM1) small molecule agonists, cell-based qHTS assay (AID 1963589); also: nearly all actives have a fitted effect of over 35% in size
Method in brief: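 Homogeneous fluorescence calcium flux, agonist mode. Human M1-expressing CHO cells; compound dosed at 15 concentrations, three independent runs; signal sampled every 1 sec.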

[15] = cAMP Responsive Elements (CRE) small molecule agonists, cell-based qHTS assay (AID 1963590)
Method in brief: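 HEK 293T cells stably bearing CRE-bla were plated at 2,000 cells per well and rested 18 h. Compounds, positive controls or DMSO were added for 3 h at 37 C. LiveBLAzer B/G substrate was then loaded for 2 h at room temperature.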

[16] = biological target: Beta-2 adrenergic receptor (Homo sapiens) (UniProt P07550); experiment: Adrenergic beta2 receptor (ADRB2) small molecule antagonists, cell-based qHTS assay (AID 1963592); also: series mostly up to about 92 µM; nearly all actives have a fitted effect of over 50% in size
Chain of Beta-2 adrenergic receptor (Homo sapiens) (P07550 whole entry, looked up): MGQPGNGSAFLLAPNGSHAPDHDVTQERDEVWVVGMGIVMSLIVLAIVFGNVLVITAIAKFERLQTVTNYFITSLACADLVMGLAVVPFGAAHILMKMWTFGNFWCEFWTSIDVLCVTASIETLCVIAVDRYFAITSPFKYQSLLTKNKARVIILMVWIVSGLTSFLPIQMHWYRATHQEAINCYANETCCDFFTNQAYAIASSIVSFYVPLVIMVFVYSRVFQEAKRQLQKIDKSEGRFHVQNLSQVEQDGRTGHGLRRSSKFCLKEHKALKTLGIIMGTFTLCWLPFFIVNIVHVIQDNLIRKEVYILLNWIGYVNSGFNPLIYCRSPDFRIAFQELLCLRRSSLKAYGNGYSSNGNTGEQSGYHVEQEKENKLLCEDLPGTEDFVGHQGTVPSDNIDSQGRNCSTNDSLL
Method in brief: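 Assay format: CHO-ADRB2 cells, 18-20hr seeding at 37C/5% CO2, then compound plus 1nM isoproterenol agonist mix for 0.5hr RT. Homogeneous time-resolved fluorescence cAMP detection after 1hr, expressed as 665/615 nm ratio.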

[17] = biological target: D(2) dopamine receptor (Homo sapiens) (UniProt P14416); experiment: Dopamine D2 receptor (DRD2) small molecule agonists, cell-based qHTS assay (AID 1963594); also: nearly all actives have a fitted effect of over 35% in size
Chain of D(2) dopamine receptor (Homo sapiens) (P14416 whole entry, looked up): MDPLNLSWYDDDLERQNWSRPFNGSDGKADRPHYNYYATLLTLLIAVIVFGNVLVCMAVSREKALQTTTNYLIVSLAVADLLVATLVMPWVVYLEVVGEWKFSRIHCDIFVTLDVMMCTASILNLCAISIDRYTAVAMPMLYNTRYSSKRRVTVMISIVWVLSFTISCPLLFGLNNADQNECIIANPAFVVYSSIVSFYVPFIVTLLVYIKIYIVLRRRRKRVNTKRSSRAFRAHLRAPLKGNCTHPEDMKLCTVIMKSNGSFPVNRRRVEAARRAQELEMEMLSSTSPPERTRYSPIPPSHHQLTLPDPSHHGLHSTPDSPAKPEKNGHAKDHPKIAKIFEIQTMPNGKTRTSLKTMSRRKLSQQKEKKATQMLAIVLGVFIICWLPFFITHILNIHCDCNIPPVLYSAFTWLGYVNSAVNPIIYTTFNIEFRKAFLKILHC
Method in brief: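 HEK293 cells stably expressing human DRD2, pre-treated with PDE inhibitor Ro20-1724 (0.1 mM final) and compound 10 min at room temperature, then stimulated with NKH477 (200nM […]) for 30 min. cAMP read by HTRF (665/620 nm).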

[18] = biological target: D(2) dopamine receptor (Homo sapiens) (UniProt P14416); experiment: Dopamine D2 receptor (DRD2) small molecule antagonists, cell-based qHTS assay (AID 1963595; active = well fitted inhibition curve with a large enough effect in the signal ratio in the repeat runs, with a control signal flat; the % refers to the signal ratio)
Method in brief: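 In this cell-based antagonist screen, compounds act for 10 min at room temperature before a 30 min challenge with 12 nM quinpirole and 200 nM NKH477. cAMP is quantified by HTRF competition in DRD2-HEK293 cells containing 0.1 mM Ro20-1724.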

[19] = cAMP Responsive Elements (CRE) small molecule antagonists, cell-based qHTS assay (AID 1963591; active = well fitted inhibition curve with a large enough effect in the signal ratio in the repeat runs, not every such curve was filed as active; the % refers to the signal ratio)
Method in brief: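 First, CRE-bla HEK293T cells settled 18 h at 37 C. Next, compound and 0.25 uM final NKH477 were applied for 3 h. Last, LiveBLAzer B/G substrate was loaded for 2 h at room temperature.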

[20] = biological target: Beta-2 adrenergic receptor (Homo sapiens) (UniProt P07550); experiment: Adrenergic beta2 receptor (ADRB2) small molecule agonists, cell-based qHTS assay (AID 1963593);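 also: CHO cells stably overexpressing human ADRB2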
Method in brief: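 CHO cells stably over-expressing ADRB2 were plated overnight at 37C, then dosed with compounds plus a stimulation mix containing 100uM IBMX and 25uM Ro-20-1724 for 0.5hr at room temperature. cAMP was measured by HTRF competition, 1hr.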
% is scaled to controls: 0 for no effect and ±100 for the full control effect.

CCCCC(=O)O
inactive: Potency [1] | Potency [2] | Potency [3] | Potency [4] | Potency [5] | Potency [6] | Potency [7] | Potency [8] | Potency [9] | Potency [10] | Potency [11] | Potency [12] | Potency [13] | Potency [14] | Potency [15] | Potency [16] | Potency [17] | Potency [18]

CC(CCC(=O)O)(c1ccc(O)cc1)c1ccc(O)cc1
inactive: Potency [1] | Potency [2] | Potency [3] | Potency [4] | Potency [5] | Potency [6] | Potency [7] | Potency [8] | Potency [9] | Potency [10] | Potency [11] | Potency [12] | Potency [13] | Potency [14] | Potency [15] | Potency [19] | Potency [16] | Potency [17] | Potency [18]

O=c1[nH]cc(F)c(=O)[nH]1
47.5 µM (active) and inactive: Potency [9]
inactive: Potency [2] | Potency [3] | Potency [4] | Potency [5] | Potency [6] | Potency [7] | Potency [8] | Potency [10] | Potency [15] | Potency [19] | Potency [16] | Potency [17] | Potency [18]
5.65 µM (active) and inactive: Potency [1]
active: Potency [11] 2.63 µM and 7.93 µM

OC(CCl)CCl
inactive: Potency [1] | Potency [2] | Potency [3] | Potency [4] | Potency [5] | Potency [6] | Potency [7] | Potency [8] | Potency [9] | Potency [10] | Potency [11] | Potency [12] | Potency [13] | Potency [14] | Potency [15] | Potency [19] | Potency [16] | Potency [17] | Potency [18]

COc1ccccc1OCC(O)CO (stereo not given)
inactive: Potency [1] | Potency [2] | Potency [3] | Potency [4] | Potency [5] | Potency [6] | Potency [7] | Potency [8] | Potency [9] | Potency [10] | Potency [11] | Potency [15] | Potency [19] | Potency [16] | Potency [20] | Potency [17] | Potency [18]

OC[C@@H](O)[C@@H](O)[C@H](O)[C@@H](O)CO
inactive: Potency [1] | Potency [2] | Potency [3] | Potency [4] | Potency [5] | Potency [6] | Potency [7] | Potency [8] | Potency [9] | Potency [10] | Potency [11] | Potency [15] | Potency [19] | Potency [16] | Potency [20] | Potency [17] | Potency [18]

NS(=O)(=O)c1cc2c(cc1Cl)NC=NS2(=O)=O
inactive: Potency [1] | Potency [2] | Potency [3] | Potency [4] | Potency [5] | Potency [6] | Potency [7] | Potency [8] | Potency [9] | Potency [10] | Potency [11] | Potency [12] | Potency [13] | Potency [14] | Potency [15] | Potency [19] | Potency [20] | Potency [17] | Potency [18]

C[C@]12CCC(=O)C=C1CC[C@@H]1[C@@H]2C(=O)C[C@@]2(C)[C@H]1CC[C@]2(O)C(=O)CO
408 nM (active) and inactive: Potency [8]
inactive: Potency [1] | Potency [2] | Potency [3] | Potency [4] | Potency [5] | Potency [6] | Potency [7] | Potency [9] | Potency [10] | Potency [11] | Potency [15] | Potency [16] | Potency [20] | Potency [17] | Potency [18]

CCc1ccccc1CC
inactive: Potency [1] | Potency [2] | Potency [3] | Potency [4] | Potency [5] | Potency [6] | Potency [7] | Potency [8] | Potency [9] | Potency [10] | Potency [11] | Potency [12] | Potency [14] | Potency [15] | activity change, negative = inhibition [19] 3.92% [at 18.9 µM] | activity change, negative = inhibition [16] -5.37% [at 19 µM] | Potency [20] | Potency [17] | Potency [18]

CCc1cccc(O)c1
inactive: Potency [1] | Potency [2] | Potency [3] | Potency [4] | Potency [5] | Potency [6] | Potency [7] | Potency [8] | Potency [9] | Potency [10] | Potency [11] | Potency [14] | Potency [15] | Potency [19] | Potency [16] | Potency [20] | Potency [17] | Potency [18]

OCCO
inactive: Potency [1] | Potency [2] | Potency [3] | Potency [4] | Potency [5] | Potency [6] | Potency [7] | Potency [8] | Potency [9] | Potency [10] | Potency [11] | Potency [15] | Potency [19] | Potency [16] | Potency [20] | Potency [17] | Potency [18]

Cn1c(=O)c2[nH]cnc2n(C)c1=O
inactive: Potency [1] | Potency [2] | Potency [3] | Potency [4] | Potency [5] | Potency [6] | Potency [7] | Potency [8] | Potency [9] | Potency [10] | Potency [11] | Potency [15] | Potency [19] | Potency [16] | Potency [17] | Potency [18]

CCCNC(=O)NS(=O)(=O)c1ccc(Cl)cc1
inactive: Potency [1] | Potency [2] | Potency [3] | Potency [4] | Potency [5] | Potency [6] | Potency [7] | Potency [8] | Potency [9] | Potency [10] | Potency [11] | Potency [15] | Potency [19] | Potency [16] | Potency [20] | Potency [17] | Potency [18]

CC(=O)Oc1ccccc1C(=O)O
inactive: Potency [1] | Potency [2] | Potency [3] | Potency [4] | Potency [5] | Potency [6] | Potency [7] | Potency [8] | Potency [9] | Potency [10] | Potency [11] | Potency [15] | Potency [19] | Potency [16] | Potency [20] | Potency [17]

C[C@]12C=CC(=O)C=C1CC[C@H]1[C@@H]3C[C@@H](O)[C@](O)(C(=O)CO)[C@@]3(C)C[C@H](O)[C@@]12F
inactive: Potency [1] | Potency [2] | Potency [3] | Potency [4] | Potency [5] | Potency [6] | Potency [7] | Potency [8] | Potency [9] | Potency [10] | Potency [11] | Potency [15] | Potency [19] | Potency [16] | Potency [20] | Potency [17]
